High-throughput results deposited in PubChem by National Center for Advancing Translational Sciences (NCATS).
DT40 TDP1 CPT: growth inhibition of DT40 Tdp1-/-;hTDP1 cells with camptothecin (screen for TDP1 inhibitors); chicken DT40 Tdp1-/-;hTDP1 cells + 20 nM CPT, ATP luminescence, 48 h; Potency, µM (doses to about 46.2 µM), inactives show at the highest dose activity change, negative = growth inhibition, hits mostly inhibitors; actives 12% (n = 420,000); AID 686979; further: potency means the concentration at half of the fitted maximal effect; on the % scale 0 is the no-effect control and ±100 the full control effect; nearly all actives have a fitted effect of over 55% in size
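Chicken DT40 Tdp1-/- cells complemented with human TDP1, 400 cells/well, exposed to compounds plus 20 nM camptothecin for at least 48 h at 37 C; viability read as ATP content by CellTiter-Glo luminescence.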
MCF10A rereplic: inducers of DNA re-replication in MCF 10A breast cells | AID 624296 | Potency, µM (top dose mostly 46.1 µM), inactives show at the top dose activity, positive = re-replication, usual class: activators | actives 2.9% (n = 350,000) | MCF 10A DNA re-replication, Hoechst nuclear intensity, 48 h; further: potency means the concentration at half of the fitted maximal effect; % of control where 0% means no effect; nearly all actives have a fitted effect of over 50% in size
BCR signal inh: inhibitors of chronic active B-cell receptor signaling; Potency, µM (titrated, usually from 46.1 µM), for inactives: at the top dose activity change, negative = inhibition, hits mostly inhibitors; ABC-DLBCL IkBa-CBG/CBR reporter, luminescence ratio, 4 h; actives 0.05% (n = 340,000); active means well fitted inhibition curve with a large enough effect in the signal ratio, with a control signal flat, not every such curve was filed as active; inconclusive means small, poorly fitted or top-dose-only effect, or effect the other way, or a change in a side signal; the % refers to the signal ratio;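 further: potency means the concentration at half of the fitted maximal effect; plate controls were basal doxycycline-induced cells for no effect and cells given 10 µM MG132 for full effect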
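TMD8 human ABC-DLBCL cells with doxycycline-inducible IκBα–green luciferase fusion and unfused red luciferase, in 0.5% FBS medium; compounds up to 46 uM, 4 h at 37C. Green/red luminescence ratio, filter-overlap corrected, fitted to concentration-response curves.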
TDP1 cell noCPT: qHTS for Inhibitors of human tyrosyl-DNA phosphodiesterase 1 (TDP1): qHTS in cells in absence of CPT | DT40 Tdp1-/- hTDP1 cells, no CPT, ATP luminescence, 48 h | Potency, µM (doses to about 46.2 µM), for inactives: top-dose activity change, negative = growth inhibition, actives largely listed as inhibitors | actives 15% (n = 420,000); further: potency means the concentration at half of the fitted maximal effect; on the % scale 0 is the no-effect control and ±100 the full control effect; nearly all actives have a fitted effect of over 55% in size
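No-CPT arm: Tdp1-/-;hTDP1 DT40 cells (400/well) plus compounds, incubated ≥48 hr at 37 °C. Readout CellTiter-Glo luminescence.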
SW480 rereplic: DNA re-replication induction in SW480 cells; SW480 DNA re-replication, Hoechst DNA content imaging, 48 h; Potency, µM (doses to about 46.1 µM), for inactives: at the top dose re-replication activation, most hits filed as activators; actives 1.8% (n = 340,000); further: potency means the concentration at half of the fitted maximal effect; % of control where 0% means no effect; nearly all actives have a fitted effect of over 55% in size
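Image-based read-out: total Hoechst fluorescence of nuclei (405 nm excitation, 500-530 nm emission), with hits raising the fraction of high-intensity nuclei. SW480 colon cells incubated 48 hr with compounds at 37 C.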
IL-1B inflam inh: blocks inflammasome-driven IL-1 beta release. AID 743279. activity change, % at 57.5 µM. actives 4.7% (n = 360,000). THP-1 LPS/ATP IL-1B secretion, AlphaLISA, 16 h; hits give low values; in the data active means activity change below about -50%; inconclusive means mostly about -30% to -49%; further: on the % scale 0 is the no-effect control and ±100 the full control effect
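THP-1 cells pretreated 1 hr with compounds (up to 57.5 uM final), then stimulated with LPS (250 ng/mL final) plus ATP (1.25 mM final); secreted IL-1B measured by AlphaLISA after 16 hr, decreased signal indicating inhibition.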
* marks the source's active call; other numbers are inactive results; i = inactive; ? = inconclusive; · = no result shown; [ ] = remark or other dose. The list is not random: actives were taken first. Their share in the collection is about 19%. Unless noted, the call rests on the fitted dose curve; in most records, active means well fitted curve in the direction sought with a large enough effect; inconclusive means small, poorly fitted or top-dose-only effect, or another doubt; inactive means no such curve, though single readings can be large; an effect the other way counts as inactive or inconclusive.

SMILES	DT40 TDP1 CPT	MCF10A rereplic	BCR signal inh	TDP1 cell noCPT	SW480 rereplic	IL-1B inflam inh
CC(=O)c1c(C)[nH]c(C(=O)OCc2nnc(-c3ccc([N+](=O)[O-])cc3)o2)c1C	23µM*	4%	0%	15µM*	1%	45
CC(C)(C)OC(=O)[C@H](CCCCN)NC(=O)c1[nH]cnc1C(=O)N[C@@H](Cc1ccccc1)C(=O)OCc1ccccc1	?	-9%	1%	-22%	-2%	24
CCOC(=O)C1CCCN(C(=O)c2ccc(NC(=O)c3nsc4ccccc34)cc2)C1 (centres undefined)	?	·	·	16µM*	·	·
O=C(NCCN1CCCCC1)c1cccc2c1C(=O)c1ccc(N3CCCC3)cc1S2(=O)=O	3%	3%	?	-20%	-3%	-3
COc1ccc(/C=N/Nc2nnc(C)n2N)cc1OC	-29%	?	?	-21%	?	28
COc1ccc(C(=O)COC(=O)C2CCN(c3ccc(C(F)(F)F)cn3)CC2)c(OC)c1	?	2%	?	21µM*	4%	17
Cc1ccc(CCNC(=O)c2sc3ncccc3c2-n2c(C)ccc2C)cc1	12µM*	·	·	6.5µM*	·	·
CCOC(=O)[C@@H](NC(=O)/C=C/[C@H]1O[C@@H](n2ccc(=O)[nH]c2=O)[C@H](O)[C@@H]1O)C(C)C	4%	·	·	3%	·	11
O=C1CC(c2c(Cl)cccc2Cl)c2c(ccc3ccccc23)N1 (centres undefined)	?	·	·	26µM*	·	·
CCN=c1scc(-c2ccco2)n1/N=C/c1ccc(OC)c(O)c1	-21%	?	·	?	1%	-6
COc1ccccc1OCCn1c(-c2ccc(Br)cc2)nc2ccccc2c1=O	2%	·	·	-13%	·	·
O=C(c1ccccc1)c1ccc(OCCCN2CCCCC2)cc1	-16%	?	?	-23%	-1%	-59*
CCc1nn(CC(=O)NCCCN2CCOCC2)c(=O)c2cc3c(OC)cccc3n12	-14%	14%	·	27%	2%	?
FC(F)Oc1ccc(NC(=S)NCc2ccccc2)cc1	-27%	-3%	7%	?	3%	-4
Cc1nn(Cc2c(F)c(F)c(F)c(F)c2F)c(C)c1NC(=O)c1nn(C)cc1Br	?	6%	-4%	-16%	-10%	?
Cc1ccc(SCc2ccc(C(=O)NCc3cccnc3)cc2)cc1	?	14%	11%	?	0%	-6
COc1ccc(S(=O)(=O)N(C)C[C@H]2Oc3c(NC(=O)Nc4c(C)noc4C)cccc3C(=O)N([C@@H](C)CO)C[C@H]2C)cc1	1%	-36%	-2%	?	-1%	-15
CS(=O)(=O)n1nc(OC(=O)c2cccs2)cc1N	?	2%	-18%	-10%	-1%	10
CCCN1CCC(=O)N([C@H](COc2ccccc2)c2ccccc2)CC1	?	9%	?	21µM*	-41%[9.22 µM]	18
O=S(=O)(c1cccs1)N1CN(Cc2cccs2)c2nc3ccccc3nc21	?	?	15%	16µM*	19%	-10
COc1ccccc1NS(=O)(=O)c1cc(NC(=O)c2[nH]c(C)c(C(C)=O)c2C)ccc1N1CCOCC1	7.3µM*	23%	?	2.9µM*	-9%	82
COCCNC(=O)c1ccc2c(c1)NC(=O)C(CS(=O)(=O)Cc1ccc(F)cc1Cl)N2 (centres undefined)	-12%	·	7%	-12%	·	·
CC(=O)Nc1cccc(C(=O)N2CCN(S(=O)(=O)c3ccc(C4CCCCC4)cc3)CC2)c1	?	15%	·	23µM*	4%	11
COc1ccc(NC(=O)C2c3ccccc3OCC(=O)N2CCc2ccccc2)cc1 (centres undefined)	-11%	·	·	-21%	·	33
Cc1cc(NC(=O)Nc2ccccc2[N+](=O)[O-])n(C)n1	-2%	-5%	-3%	16%	-19%	2
